Measurements taken from PubChem BioAssay (NCI).
Compounds without any hit were thinned out: in the full panel of roughly 83,000, 20% have a hit.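 Note: values are percent growth. 100 is the growth of untreated cells, values between 100 and 0 indicate rising inhibition; between -100 and 0 indicates cell death.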 Calls of active or inactive are those of the source. Rule for the calls: active = growth percent below 10; inactive = the rest.

Assays:
Assay in all cases: NCI-60 one-dose screen, 48 h (100 = growth as untreated, 0 = no growth, -100 = all killed)
Conditions in all cases: 10 µM unless noted
[1] = tested on: SR leukemia
[2] = tested on: RPMI-8226 leukemia
[3] = tested on: OVCAR-8 ovarian
[4] = tested on: OVCAR-5 ovarian
[5] = tested on: OVCAR-4 ovarian
[6] = tested on: SK-OV-3 ovarian
[7] = tested on: IGROV1 ovarian
[8] = tested on: OVCAR-3 ovarian
[9] = tested on: HS 578T breast
[10] = tested on: NCI/ADR-RES ovarian

Measured: growth

NC(=S)NN=C1CCCCC1
inactive: [1] 72.1% | [2] 68.8% | [3] 68.6% | [4] 104% | [5] 53.6% | [6] 73% | [7] 83.7% | [8] 38% | [9] 82.3%

O=C1CCCCN1CCCCC#Cc1ccccc1C#Cc1ccc([N+](=O)[O-])cc1
inactive: [1] 18.1% | [3] 55.4% | [4] 60% | [5] 60.2% | [6] 71.1% | [8] 56.3% | [9] 69.4%
active: [2] 2.47% | [7] -36.7%

COC(=O)C(CC(=O)c1ccc(-c2ccccc2)cc1)c1ccccc1 (stereo unspecified)
inactive: [1] 24.2% | [2] 88.3% | [3] 77.5% | [4] 84.1% | [5] 71.6% | [6] 85.2% | [7] 64.7% | [8] 10.6% | [9] 71.7%

O=C(CC(O)c1ccncc1)c1ccccc1 (stereo unspecified)
active: [3] -36.8% | [5] -29.2% | [8] -60.5% | [9] -21.8%
inactive: [1] 82.1% | [2] 97.9% | [4] 104% | [6] 41.9% | [7] 18%

O=C1OC(c2ccccc2)=N/C1=C\c1ccc([N+](=O)[O-])cc1
inactive: [1] 97.3% | [2] 102% | [3] 111% | [4] 92.8% | [5] 114% | [6] 109% | [7] 100% | [8] 106% | [9] 82.6% | [10] 104%

Cc1cc(Nc2nc(-c3ccncc3)nc3ccccc23)n[nH]1
inactive: [1] 18.3% | [2] 91.6% | [3] 101% | [4] 87.1% | [5] 52.4% | [6] 22.8% | [7] 16.3% | [8] 67.2% | [9] 22.6% | [10] 86.4%

Cc1ccc(C2=NN(c3ccc(S(=O)(=O)NC(=O)NCc4ccccc4)cc3)C(c3ccc(N(C)C)cc3)C2)c(C)c1 (stereo unspecified)
inactive: [1] 21.5% | [2] 16.6% | [3] 30.6% | [4] 55.1% | [5] 57.7% | [6] 88.3% | [7] 54.1% | [8] 38.3%

CC1=C(C#N)C(C)(C)C(C#N)=C(C)N1
inactive: [1] 95.8% | [2] 98.3% | [3] 100% | [4] 87.7% | [5] 99.2% | [6] 110% | [7] 121% | [8] 107% | [9] 102%

Cc1sc(N=Nc2ccc(N(C)C)cc2)[n+]([O-])c1C
inactive: [1] 98.2% | [2] 106% | [3] 101% | [4] 107% | [5] 94.2% | [6] 104% | [7] 93.4% | [8] 96%

O=C(Cc1c(F)cccc1Cl)Nc1ccc(S(=O)(=O)Nc2ncccn2)cc1
active: [7] -23.2%
inactive: [1] 52% | [2] 70.4% | [3] 113% | [4] 103% | [5] 101% | [6] 102% | [8] 109% | [9] 111% | [10] 108%

CN(C)c1ccc(/C=C\N=Nc2ccc(Br)cc2)cc1
inactive: [1] 21% | [2] 50.2% | [3] 46.5% | [4] 76.6% | [5] 65% | [6] 92.8% | [7] 66.7% | [8] 67.9% | [9] 102% | [10] 52.3%

CCOc1ccc(/C=C/C=N/NC(N)=S)cc1
inactive: [1] 70.4% | [2] 39.7% | [3] 100% | [4] 90.9% | [5] 73.2% | [6] 110% | [7] 53.5% | [8] 73.7% | [9] 95.3% | [10] 82.6%

COc1cc(/C=C/C(=O)c2ccccc2O)ccc1OCCCOc1cc2c(cc1OC)C(=O)N1CCC[C@H]1C=N2
active: [1] -13.8% | [2] -21.7% | [4] 0.483% | [5] -2.17% | [7] -65.8% | [8] -3.51%
inactive: [3] 18.1% | [6] 33.1% | [9] 37.8% | [10] 19.3%

O=P([O-])(O)OP(=O)([O-])O.[NH-][C@H]1CCCC[C@@H]1[NH-].[OH-].[OH-].[Pt+4]
inactive: [1] 91.3% | [2] 97.8% | [3] 101% | [4] 95.2% | [5] 109% | [6] 106% | [7] 108% | [8] 111% | [9] 109% | [10] 103%

COc1ccc(-c2nc3sccn3c2-c2ccnc(NCCCNS(=O)(=O)c3ccc4ccccc4c3)n2)cc1
inactive: [1] 57% | [2] 54.9% | [3] 57.3% | [4] 132% | [5] 68.1% | [6] 95.1% | [7] 75.3% | [8] 82.7% | [9] 92.1% | [10] 53.5%

C=C1C(=O)O[C@H]2[C@H]1CC/C(Cn1cc(-c3ccc(N)cc3)nn1)=C\CC[C@@]1(C)O[C@@H]21
active: [1] 7.69% | [2] -8.22% | [3] -5.97% | [8] -30.7%
inactive: [4] 38.4% | [5] 13.6% | [6] 83.8% | [7] 18.4% | [9] 62.4% | [10] 69.8%

CCOC(=O)C1=C(CSC(=S)N(C2CCCCC2)C2CCCCC2)N(C)C(=O)NC1c1ccccc1 (stereo unspecified)
inactive: [1] 29.9% | [2] 35.8% | [3] 49.2% | [4] 92% | [5] 45% | [6] 71.4% | [7] 56.3% | [8] 56.1% | [9] 80.7% | [10] 64%

COc1ccc(S(=O)(=O)NCCNc2nccc(-c3c(-c4ccccc4)nc4sccn34)n2)cc1
active: [7] 6.6%
inactive: [1] 12.8% | [2] 27.4% | [3] 26.7% | [4] 73.8% | [5] 27.8% | [6] 23% | [8] 12.4% | [9] 47% | [10] 17.1%

Cn1c(C(N)=O)cc2c1-c1nc(NC3CCCCC3)ncc1CCC2
inactive: [1] 92.5% | [2] 93.5% | [3] 88.1% | [4] 64.6% | [5] 93.4% | [6] 91.3% | [7] 113% | [8] 97.1% | [9] 58.5% | [10] 91.5%

Nc1c(C(=O)Nc2ccccc2)sc2nc3c(cc12)CN(Cc1ccccc1)CC3
active: [5] -14.7%
inactive: [1] 55.6% | [2] 79.6% | [3] 74.8% | [4] 78.5% | [6] 39.2% | [7] 77.9% | [8] 56.6% | [9] 11.1% | [10] 71%

COc1ccc(/C=C/C(=O)c2cc(OC)c(OC)c(OC)c2)cc1OCc1cn(Cc2ccc(F)cc2)nn1
active: [1] 3.34% | [2] 1.66%
inactive: [3] 15% | [4] 50.4% | [5] 43.4% | [6] 76.6% | [7] 85.9% | [8] 21.7% | [9] 82.6% | [10] 16.5%

CCCCCCCCCN1C(=O)/C(=c2\sc3n(c2=O)C2C(NN=3)N(CC)C(=O)N2CC)c2ccccc21 (stereo unspecified)
active: [1] 5.57%
inactive: [2] 80.4% | [3] 36.7% | [4] 80.8% | [5] 13.2% | [6] 93.7% | [7] 54.1% | [8] 21.1% | [9] 26.7% | [10] 46.9%

Cc1nc(Nc2cccnc2)sc1C(=O)/C=C/c1ccc(F)cc1
active: [2] 1.5% | [8] 5.9%
inactive: [1] 18.6% | [3] 21.8% | [4] 56.4% | [5] 63.8% | [6] 71.6% | [7] 29.9% | [9] 96.4% | [10] 38.4%

O=C1Nc2cc(Cl)ccc2/C1=C/c1ccc(N2CCOCC2)s1
inactive: [1] 97% | [2] 85.7% | [3] 98.2% | [4] 94.4% | [5] 99.1% | [6] 113% | [7] 45.3% | [8] 115% | [9] 129% | [10] 99.8%

O=C(NCCc1c[nH]c2ccccc12)C1Cc2ccccc2CN1C(=O)c1ccco1 (stereo unspecified)
inactive: [1] 65.5% | [2] 87.3% | [3] 100% | [4] 125% | [5] 96.9% | [6] 125% | [8] 104% | [9] 118% | [10] 128%
active: [7] 3.58%

COc1ccc2c(c1)NC(=O)CN2c1nc(C)nc2ccccc12
inactive: [1] 18.8% | [2] 45.2% | [3] 12.5% | [4] 51.5% | [5] 45.5% | [6] 31.3% | [7] 18.8% | [9] 40% | [10] 14%
active: [8] -13.9%

Nc1nn2cc(-c3ccc(Cl)s3)nc2c2ccccc12
inactive: [1] 49.7% | [2] 92% | [3] 105% | [4] 79.1% | [5] 87.5% | [6] 103% | [7] 44.7% | [8] 77.8% | [9] 96.7% | [10] 86.7%

CCOC(=O)CC(C#N)(CC(=O)OCC)C(=O)OCC
inactive: [1] 100% | [2] 96.1% | [3] 88.8% | [4] 99.9% | [5] 104% | [6] 117% | [7] 118% | [8] 112% | [9] 117% | [10] 106%
